Bioassay records deposited in PubChem BioAssay by National Center for Advancing Translational Sciences (NCATS).
An excerpt weighted towards active compounds, which were near 12% of everything screened.
HP1b binding inh: HP1-beta chromodomain-methylated histone interaction inhibition. P83916. AlphaScreen HP1-beta / biotin-H3K9me3 peptide binding. Potency, µM (top dose mostly 114 µM), most hits filed as inhibitors. actives 0.56% (n = 390,000); note: nearly all actives have a fitted effect of over 70% in size
Target sequence (P83916 whole entry, looked up): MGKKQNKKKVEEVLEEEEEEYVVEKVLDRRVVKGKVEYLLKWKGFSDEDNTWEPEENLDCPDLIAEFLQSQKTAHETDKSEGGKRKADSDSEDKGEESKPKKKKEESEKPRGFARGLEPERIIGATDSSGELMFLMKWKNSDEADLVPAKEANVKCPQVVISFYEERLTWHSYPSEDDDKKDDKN
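HP1-beta protein (50 nM final) preincubated 30 min at room temperature with biotinylated H3(1-18)K9me3 peptide (50 nM) in PBS pH 7.4, 0.01% Tween-20, then compound added for 30 min. AlphaScreen streptavidin donor/nickel chelate acceptor beads (10 ug/mL final), 30 min dark, luminescence read.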
G9a block: blocks human histone lysine methyltransferase G9a. Potency, µM (series often up to 102 µM), hits mostly inhibitors. Q96KQ7. G9a H3K9 monomethylation, AlphaScreen, 2 h. actives 8.8% (n = 350,000); note: nearly all actives have a fitted effect of over 75% in size
Target sequence (Q96KQ7 913-1193 limits assumed): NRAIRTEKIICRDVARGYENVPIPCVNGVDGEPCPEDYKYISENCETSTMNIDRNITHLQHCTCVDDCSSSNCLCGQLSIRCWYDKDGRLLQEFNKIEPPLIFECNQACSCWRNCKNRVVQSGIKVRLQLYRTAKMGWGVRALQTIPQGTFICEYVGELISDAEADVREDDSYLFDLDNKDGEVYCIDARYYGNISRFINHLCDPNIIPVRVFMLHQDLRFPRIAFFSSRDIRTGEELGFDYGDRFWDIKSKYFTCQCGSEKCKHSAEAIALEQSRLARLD
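Chemiluminescent proximity detection of H3K9 monomethylation, read after 10 min bead incubation in the dark. Reaction: 20 nM G9a, 500 nM biotin-H3K9 peptide, 20 uM SAM cofactor, 2 h, room temperature, following 15 min enzyme-compound preincubation.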
JMJD2A Tudor: JMJD2A Tudor domain (human) inhibition | O75164 | AlphaScreen JMJD2A-Tudor / H3K4me3 peptide binding | Potency, µM (highest dose often 114 µM), usual class: inhibitors | actives 4.4% (n = 390,000) | AID 504339; note: nearly all actives have a fitted effect of over 50% in size
BAZ2B block: BAZ2B (human) inhibition | AlphaScreen BAZ2B-H3K14Ac peptide displacement | Potency, µM (top dose mostly 114 µM), usual class: inhibitors | actives 4.4% (n = 360,000); note: nearly all actives have a fitted effect of over 60% in size
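BAZ2B (50 nM) with biotin-H3(5-23)K14Ac peptide (50 nM) in PBS pH 7.4, 0.01% Tween-20, preformed 30 min, then compound 30 min at room temperature; top concentration 110uM. AlphaScreen streptavidin donor/nickel chelate acceptor beads (10 ug/mL final), 20 min dark, signal read.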
Sfp inh: inhibitors of Bacillus subtilis Sfp phosphopantetheinyl transferase; Q9F4F7; Biochemical Sfp PPTase activity, qHTS; Potency, µM, most hits filed as inhibitors; actives 3.5% (n = 310,000);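 note: the enzyme is Sfp with the accession as filed and its product quenches rhodamine fluorescence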
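Step 1, compound plus 15 nM Sfp-PPTase, 15 min, room temperature. Step 2, add rhodamine-CoA (5 uM) and BHQ-2-YbbR (12.5 uM). Step 3, read 525/598 nm fluorescence at 0 and 30 min.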
L3MBTL1 block: inhibitors of human L3MBTL1 | Q9Y468 | AlphaScreen L3MBTL1–H3K9me1 peptide binding | Potency, µM (top dose mostly 57.1 µM), actives largely listed as inhibitors | actives 0.66% (n = 230,000) | AID 485360; note: nearly all actives have a fitted effect of over 60% in size
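AlphaScreen assay: L3MBTL1 (50 nM final) was preincubated 30 min at room temperature with biotinylated H3(1-15)K9me1 peptide (75 nM final), then 30 min with library compounds; streptavidin donor and nickel chelate acceptor beads (10 ug/mL final) added, 30 min dark.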
A number is an active result; n = inactive; u = inconclusive; x = not tested or not shown; ! = not confirmed by another sample; [ ] = dose if it differs, or a comment. Calls come from the whole dose curve; as a rule, active = well fitted curve in the direction sought with a large enough effect; inconclusive = small, poorly fitted or top-dose-only effect, or another doubt; inactive = no such curve, though single readings can be large; an effect the other way counts as inactive or inconclusive.

SMILES	HP1b binding inh	G9a block	JMJD2A Tudor	BAZ2B block	Sfp inh	L3MBTL1 block
CCCCC1(CCO)C(=O)NC(=S)NC1=O	n	x	n	x	x	x
COc1ccc(/C=C2/C(=O)NC(=S)N(C3CC3)C2=O)cc1CN1C(=O)c2ccccc2C1=O	u	3.5µM	25µM	50µM	25µM	n
C[Se]C[C@@H](N)C(=O)O	n	4µM	20µM	u	x	n
CCN(CC)P(c1n(C)cc[n+]1C)N(CC)CC	u	u	22µM	n	n	n
CC1CCN(CC#CCOc2ccc(Cl)cc2)CC1	u	n[0.501 µM]	35.5µM	50.1µM	n	n[2.29 µM]
C[C@@H](N)Cn1ccc2cc(F)c(Cl)cc21	x	x	x	x	n	x
CCCN(CCC)C1CCc2cccc(O)c2C1 (centres undefined)	n	24µM!	n	x	u	x
Cc1[nH]c2ccccc2c1C1=CCNCC1	n	50.1µM	u	u	n	n
Cc1ccc(N2CCN(C(=O)c3cn(CC4CCCCC4)nn3)C(C)C2)cc1 (centres undefined)	n	x	u	x	x	x
O=c1[nH]c(=O)n(Cc2ccccc2)c(O)c1C=NCCCO	n	n	n	n	n	n
CN1CCN(c2ccc([N+](=O)[O-])c(NCC3CCCO3)c2)CC1 (centres undefined)	n	28µM	n	n	n	n
CN1C(CC(=O)c2ccccc2)CCCC1CC(O)c1ccccc1 (centres undefined)	n	n[2.33 µM]	n	n	n	x
CCC(=NCc1ccc2c(c1)OCO2)c1c(O)n(C)c(=O)n(C)c1=O	n	u	n	n	n	n
CC(C)(C)OC(=O)NNC(=S)NC1CCCCC1	n	25µM	n	n	n	n[11.4 µM]
Clc1ccc2c(c1)CCc1cccnc1C2=C1CCNCC1	x	n	x	u	n	x
CCCN(CCC)[C@@H]1CCc2ccc(O)cc2C1	x	u	x	x	n	x
CN1CCN(Cc2ccc(N)cc2)CC1	n	n[0.501 µM]	n	n	n	n
COc1ccccc1N1CCN(Cc2ccccc2Cl)CC1	n	14.1µM	3.16µM	35.5µM	n	x
CC(Oc1ccc(Br)cc1)C(=O)N(Cc1nc(-c2ccccc2)no1)C(C)C (centres undefined)	n	n	n	n	x	x
N#CCn1c(CCl)nc2ccccc2c1=O	n	56.2µM	n	n	n	n
CCOc1cccc(OCCOCCN2CCCC2)c1	u	u	7.9µM	u	n	n
CCCc1cc(=O)oc2cc(OCC(=O)N3CCN(Cc4ccc5c(c4)OCO5)CC3)ccc12	n	n	n	50µM	n	x
C[C@]12CCC3C(CC[C@H]4C[C@@H](O)CC[C@]34C)[C@@H]1CCC2=O (some centres undefined)	x	x	x	x	n	x
COc1ccc(OC)c(N2C(=O)NC(=O)C3(Cc4cc(C)ccc4N(C)C3)C2=O)c1 (centres undefined)	n	8.9µM	n	n	n	n
CCOC(=O)c1cc(CC)sc1/N=C/C1C(=O)NC(=S)NC1=O	n	45µM	n	x	18µM	x
SMILES	HP1b binding inh	G9a block	JMJD2A Tudor	BAZ2B block	Sfp inh	L3MBTL1 block
COc1ccccc1N1CCN(Cc2cccc(OC)c2O)CC1	n	44.7µM	u	50.1µM	n	n
C/C(CC(=O)Nc1cc(C)ccn1)=N\NC(=O)c1ccncc1	n	u	n	u	n	x
CC/C(=N\Nc1ccccc1)c1c(O)n(C)c(=O)n(C)c1=O	n	22µM	n	n	u	n
CC(C)(C)C(=O)OC1=CN(Cc2ccccc2)S(=O)(=O)c2ccccc21	n	n	n	n	x	x
COc1cccc(N2CCN(C(=O)C3CCCN(S(=O)(=O)c4ccc5c(c4)oc(=O)n5C)C3)CC2)c1 (centres undefined)	n	n	n	n	n	x
COc1cc(/C=C2/SC(=S)N(Cc3ccccc3)C2=O)ccc1OCC(=O)O	n	n[0.501 µM]	u	56µM	n	n[2.29 µM]
COc1ccc(C(=O)NC(=S)N2C[C@H]3C[C@H](C2)c2cccc(=O)n2C3)cc1OC	n	45µM	n	n	u	n
O=P(c1ccccc1)(c1ccccc1)N1CC2(CC2)CC(O)(c2ccccc2)C1 (centres undefined)	x	x	x	x	n	x
c1ccc2c(c1)Nc1ccccc1S2	u	13µM	u	13µM	n	n
Cc1ccc(NC(=O)Nc2cc3c(cc2N2CCCCC2)n(C)c(=O)n3C)cc1Cl	n	u	u	u	x	x
CC(C)[C@@H]1CN[C@H](C(=O)O)[C@@H]1CC(=O)O	x	x	x	x	n	x
CN1C(=O)N(C)C(=O)C2(Cc3cc([N+](=O)[O-])ccc3N(C)C2)C1=O	n	n	n	n	n	n
Clc1ccc(C2=CCC[C@H]3CC[C@@H]2N3)cn1	x	x	x	x	n	x
O=C(Nc1ccccc1)N1CC2(CCN(C(=O)Oc3ccccc3)CC2)C1	x	n[12.7 µM]	x	x	n	x
O=C1CC2(CCCC2)CC(=O)N1CCCCN1CCN(c2ncccn2)CC1	n	13µM!	n	n	n	n
CC[C@@]1(O)C(=O)OCc2c1cc1n(c2=O)Cc2cc3ccccc3nc2-1	n	44.7µM!	n	n	n	x
Nc1c(C(=O)Nc2cccc(Br)c2)sc2nc3c(cc12)N1CCC3CC1	n	12.6µM	u	n	x	x
Cc1nn(-c2ccccc2)c2c1P(=O)(O)/C(=C1\N(C)c3ccccc3C1(C)C)C=N2	n	u	n	n	n	n
Oc1ccc(/C=N/NP(=S)(c2ccccc2)c2ccccc2)cc1O	u	u	u	u	n	x
COc1ccc2c(c1)CC[C@@H]1[C@@H]2CC[C@]2(C)[C@@H](NCCCCCCN3C(=O)C=CC3=O)CC[C@@H]12	x	n	x	x	n	x
COc1ccc(Cn2c(O)c(/C=N/NC(=O)c3ccccc3)c(=O)[nH]c2=O)cc1	n	n	79µM	50µM	n	n
COc1ccc(Cn2c(N)c(C(=O)NCc3ccco3)c3nc4ccccc4nc32)cc1	n	n	n	n	45µM	n
CCOc1cccc(CNC2CN3CCC2CC3)c1 (centres undefined)	n	u	n	n	n	x
O=C(N/N=C/c1c(O)n(CCc2ccc(F)cc2)c(=O)[nH]c1=O)c1ccccc1	n	n	u	n	n	x
C/C(O)=C1\C(=O)[C@@H]2[C@H]3c4c[nH]c5cccc(c45)C[C@H]3C(C)(C)N2C1=O	x	25.1µM!	x	x	56.2µM	x
